The test system of this test is Toxoplasma gondii RH (in HFF). Description: parasite growth relative to the screen mean (all compounds = 100%); higher = less inhibition of parasite growth. The settings on record: 5 µM; 72 h; oxygen 21 %. The method, boiled down:
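Confluent human foreskin fibroblasts in 96-well plates received library compounds by pin transfer at 5 µM final, taken from 10 mM DMSO stocks. Within 2 h the cells were infected with RH β-Gal–GFP Toxoplasma at MOI 1:5 and cultured 72 h at 21% O2. A CPRG β-Gal assay read against in-plate standard curves gave parasite number, and growth is stated relative to the screen mean, where all compounds = 100%, averaged across two screens.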

Counter-ions that a name gives are not always drawn. ± gives the standard deviation of the averaged measurements.

Take `CCN1CCC[C@H]1CNC(=O)c1cc(S(N)(=O)=O)ccc1OC` [(S)-(-)-Sulpiride]: the parasite growth amounted to 93.2 ± 3.8%.

In turn, `CCCn1c(=O)c(C)cn2nc(N)nc12` yielded a parasite growth of 145 ± 2.1%. Molecule `c1ccc(N2CCN(CCCOc3ccc4c(c3)OCO4)CC2)cc1` [BP 554 maleate] gave a parasite growth of 127 ± 0.98%.

The molecule `O=C(c1ccc(F)cc1)C1CCN(CCCCc2ccccc2)CC1` [4-(4-Fluorobenzoyl)-1-(4-phenylbutyl)-piperidine oxalate] gave a parasite growth of 110 ± 7.6%.

The molecule `COc1cc([C@@H]2c3cc4c(cc3[C@@H](O[C@@H]3O[C@@H]5CO[C@@H](C)O[C@H]5[C@H](O)[C@H]3O)[C@H]3COC(=O)[C@H]23)OCO4)cc(OC)c1O` [Etoposide] showed a parasite growth of 77.2 ± 18%. With `COc1ccc2[nH]cc(CCNC(C)=O)c2c1` [Melatonin], the parasite growth was 84.8 ± 3.7%. The result for `CC(=Cc1ccc(C(=O)O)cc1)c1ccc2c(c1)C(C)(C)CCC2(C)C` reads 120 ± 27%.
